Assay results as given in PubChem BioAssay (NCI).
The panel holds about 83,000 compounds, 20% with a hit somewhere; the sample as a whole holds those more often.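 Interpretation: 100, growth as untreated; towards 0, rising growth inhibition; 0, no net growth; 0 to -100, cell death. Compounds scoring below 10 were considered active.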 Calls of active or inactive are those of the source.

How the values were obtained:
Test in all cases: NCI-60 one-dose screen, 48 h (100 = growth as untreated, 0 = no growth, -100 = all killed)
Conditions in all cases: 10 µM unless noted
HCT-15 colon = tested on: HCT-15 colon
HT29 colon = tested on: HT29 colon
SNB-75 CNS = tested on: SNB-75 CNS
SNB-19 CNS = tested on: SNB-19 CNS
U251 CNS = tested on: U251 CNS
PC-3 prostate = tested on: PC-3 prostate
SK-MEL-5 melanoma = tested on: SK-MEL-5 melanoma
UACC-62 melanoma = tested on: UACC-62 melanoma
LOX IMVI melanoma = tested on: LOX IMVI melanoma
SK-MEL-28 melanoma = tested on: SK-MEL-28 melanoma
SK-MEL-2 melanoma = tested on: SK-MEL-2 melanoma
EKVX NSCLC = tested on: EKVX NSCLC
SN12C renal = tested on: SN12C renal
UO-31 renal = tested on: UO-31 renal
TK-10 renal = tested on: TK-10 renal
ACHN renal = tested on: ACHN renal
CAKI-1 renal = tested on: CAKI-1 renal
CCRF-CEM leukemia = tested on: CCRF-CEM leukemia
MOLT-4 leukemia = tested on: MOLT-4 leukemia
A498 renal = tested on: A498 renal

Measured: growth

Cc1cccc2c(=O)c3c(sc12)c(NCCNCCO)nc1ccccc13
active: HCT-15 colon 0.304% | HT29 colon -55.4% | LOX IMVI melanoma -89.8% | SK-MEL-28 melanoma -67.4% | ACHN renal -19.2% | MOLT-4 leukemia -31.1%
inactive: SNB-75 CNS 32.8% | SNB-19 CNS 49.6% | U251 CNS 13.4% | PC-3 prostate 38.7% | SK-MEL-5 melanoma 39.5% | UACC-62 melanoma 26% | SK-MEL-2 melanoma 79.3% | EKVX NSCLC 41.6% | SN12C renal 33.4% | UO-31 renal 29.6% | TK-10 renal 34.9% | CAKI-1 renal 22.1% | CCRF-CEM leukemia 13.7%

O=[N+]([O-])c1ccc2nc(N/N=C/c3ccc(O)cc3)sc2c1
inactive: HCT-15 colon 53.4% | HT29 colon 78% | SNB-75 CNS 73.7% | SNB-19 CNS 77.9% | U251 CNS 45.9% | PC-3 prostate 38.4% | SK-MEL-5 melanoma 58.1% | UACC-62 melanoma 81.7% | LOX IMVI melanoma 49.7% | SK-MEL-28 melanoma 89% | EKVX NSCLC 85.5% | SN12C renal 54.7% | UO-31 renal 27.5% | TK-10 renal 54% | ACHN renal 47% | CAKI-1 renal 23.2% | A498 renal 91.5% | MOLT-4 leukemia 24%
active: SK-MEL-2 melanoma -0.896%

CC1SC(c2ccc(Cl)cc2)N(CCc2cccs2)C1=O (configuration not stated)
inactive: SNB-19 CNS 12.4% | CCRF-CEM leukemia 10.1%
active: HCT-15 colon 1.46% | HT29 colon -40.2% | SNB-75 CNS -9.5% | U251 CNS -8.49% | PC-3 prostate -1.67% | SK-MEL-5 melanoma -99.2% | UACC-62 melanoma -46.3% | LOX IMVI melanoma -85.2% | SK-MEL-28 melanoma 8.16% | SK-MEL-2 melanoma -72.8% | EKVX NSCLC -12.5% | SN12C renal -75.6% | UO-31 renal 1.81% | TK-10 renal -16.5% | ACHN renal -6.58% | CAKI-1 renal -33.6% | A498 renal -13.7% | MOLT-4 leukemia -4.19%

COc1cc(CNCCN2C(=O)c3ccc4c5c(ccc(c35)C2=O)C(=O)N(CCNCc2cc(OC)c(OC)c(OC)c2)C4=O)cc(OC)c1OC
active: HCT-15 colon -66.2% | HT29 colon -52.3% | SNB-75 CNS -98% | SNB-19 CNS -79.8% | U251 CNS -68.1% | PC-3 prostate -73.1% | SK-MEL-5 melanoma -87.7% | UACC-62 melanoma -92.4% | LOX IMVI melanoma -99% | SK-MEL-28 melanoma -89.3% | SK-MEL-2 melanoma -82.3% | EKVX NSCLC -42% | SN12C renal -87.7% | UO-31 renal -70.2% | TK-10 renal -87.1% | ACHN renal -92.2% | CAKI-1 renal -70% | A498 renal -92.7% | CCRF-CEM leukemia -20.7% | MOLT-4 leukemia -4.82%

CCCCCCCC/C=C\CCCCCCCCOc1cccc(CC(=O)NCC[N+]2(C)CCCCC2)c1
inactive: HCT-15 colon 102% | HT29 colon 27% | SNB-75 CNS 50.7% | SNB-19 CNS 56.7% | U251 CNS 51.6% | PC-3 prostate 22.1% | SK-MEL-5 melanoma 89.4% | UACC-62 melanoma 70.1% | LOX IMVI melanoma 74.5% | SK-MEL-28 melanoma 98.7% | SK-MEL-2 melanoma 91.8% | EKVX NSCLC 78.7% | SN12C renal 47.8% | UO-31 renal 86.8% | TK-10 renal 76.8% | ACHN renal 94.7% | CAKI-1 renal 70.3% | CCRF-CEM leukemia 38.5% | MOLT-4 leukemia 57%

COc1cc(OCc2cccc(-c3ccc(C(O)c4nccs4)cc3)c2C)cc(OC)c1C=O (configuration not stated)
active: SK-MEL-5 melanoma -78.1% | UACC-62 melanoma -4.45% | CAKI-1 renal 2.55%
inactive: HCT-15 colon 32.3% | HT29 colon 48.7% | SNB-75 CNS 69.6% | SNB-19 CNS 70.4% | U251 CNS 60.6% | PC-3 prostate 52.2% | LOX IMVI melanoma 48.8% | SK-MEL-28 melanoma 57.3% | SK-MEL-2 melanoma 60.4% | EKVX NSCLC 43% | SN12C renal 61.8% | UO-31 renal 22.9% | TK-10 renal 27.7% | ACHN renal 25.2% | CCRF-CEM leukemia 37.2% | MOLT-4 leukemia 21.2%

COC(=O)c1c2c(c(C)[n+]([O-])c1C)C(=O)C=C(NCc1cccc(Cl)c1)C2=O
inactive: TK-10 renal 14.5%
active: HCT-15 colon -66.9% | HT29 colon 3.61% | SNB-75 CNS -95.4% | SNB-19 CNS -53.4% | U251 CNS -20.7% | PC-3 prostate -1.7% | SK-MEL-5 melanoma -97.1% | UACC-62 melanoma -68% | LOX IMVI melanoma -57.5% | SK-MEL-28 melanoma -1.27% | SK-MEL-2 melanoma -32.8% | EKVX NSCLC -57.3% | SN12C renal -90.7% | UO-31 renal -18.5% | ACHN renal -44.8% | CAKI-1 renal -14.3% | CCRF-CEM leukemia -11.2% | MOLT-4 leukemia -34.8%

O=C(N/N=C/c1ccc(OC(F)F)c(OC2CCCC2)c1)c1cnn2c1NC(c1ccccc1)C2 (configuration not stated)
inactive: HCT-15 colon 51.1% | HT29 colon 81.7% | SNB-75 CNS 57.6% | SNB-19 CNS 79.9% | U251 CNS 82.1% | PC-3 prostate 61.7% | SK-MEL-5 melanoma 70.9% | UACC-62 melanoma 71.2% | LOX IMVI melanoma 68.1% | SK-MEL-28 melanoma 88.7% | SK-MEL-2 melanoma 90.7% | EKVX NSCLC 91.5% | SN12C renal 87.1% | UO-31 renal 65.1% | TK-10 renal 91.9% | ACHN renal 82.3% | CAKI-1 renal 62.6% | CCRF-CEM leukemia 78.7% | MOLT-4 leukemia 54.7%

O=C(CCc1nnc2sc(/C=C\c3ccccc3)nn12)c1nc2ccccc2[nH]1
inactive: HCT-15 colon 99.6% | HT29 colon 36.8% | SNB-75 CNS 87.9% | SNB-19 CNS 110% | U251 CNS 89.1% | PC-3 prostate 77.1% | SK-MEL-5 melanoma 75.9% | UACC-62 melanoma 103% | LOX IMVI melanoma 75.3% | SK-MEL-28 melanoma 93.3% | SK-MEL-2 melanoma 98.1% | EKVX NSCLC 88.6% | SN12C renal 91.9% | UO-31 renal 70.4% | TK-10 renal 113% | ACHN renal 99.5% | CAKI-1 renal 93.4% | A498 renal 65.2% | MOLT-4 leukemia 62.8%

CN1CCN(C)c2cncc(Br)c2C1=O
inactive: HCT-15 colon 105% | HT29 colon 107% | SNB-75 CNS 101% | SNB-19 CNS 106% | U251 CNS 106% | PC-3 prostate 103% | SK-MEL-5 melanoma 101% | UACC-62 melanoma 105% | LOX IMVI melanoma 102% | SK-MEL-28 melanoma 110% | SK-MEL-2 melanoma 118% | SN12C renal 101% | UO-31 renal 79.5% | TK-10 renal 126% | ACHN renal 108% | A498 renal 85% | MOLT-4 leukemia 98.5%
active: EKVX NSCLC -82.7% | CAKI-1 renal -89.3%

COc1ccc(/C=C2\SC(=O)N(CN3CCN(c4cc5c(cc4F)c(=O)c(C(=O)O)cn5C4CC4)CC3)C2=O)cc1
inactive: HCT-15 colon 106% | HT29 colon 111% | SNB-75 CNS 85.1% | SNB-19 CNS 100% | U251 CNS 99.8% | PC-3 prostate 97.6% | SK-MEL-5 melanoma 97.2% | UACC-62 melanoma 98.1% | LOX IMVI melanoma 79.9% | SK-MEL-28 melanoma 112% | SK-MEL-2 melanoma 101% | EKVX NSCLC 97.4% | SN12C renal 108% | UO-31 renal 80.2% | TK-10 renal 104% | ACHN renal 111% | CAKI-1 renal 94.1% | CCRF-CEM leukemia 111% | MOLT-4 leukemia 116%

Cc1cc(NS(=O)(=O)c2ccc(NC(=O)COc3ccc(-c4cc5ccccc5[nH]4)cc3)cc2)no1
inactive: HCT-15 colon 24.7% | HT29 colon 12.3% | SNB-19 CNS 29.6% | U251 CNS 20.8% | PC-3 prostate 13.3% | SK-MEL-5 melanoma 12.4% | UACC-62 melanoma 31.4% | SK-MEL-28 melanoma 18.9% | SK-MEL-2 melanoma 27.3% | EKVX NSCLC 54.4% | SN12C renal 39.2% | UO-31 renal 26.4% | TK-10 renal 52.6% | ACHN renal 21.7% | CAKI-1 renal 57.5% | A498 renal 42.9%
active: SNB-75 CNS -12.2% | LOX IMVI melanoma 4.54% | MOLT-4 leukemia -2.31%

Cc1ccc(S(=O)(=O)c2ccc3[nH]c(=O)[nH]c(=O)c3c2)cc1
inactive: HCT-15 colon 103% | HT29 colon 107% | SNB-75 CNS 92.4% | SNB-19 CNS 94.3% | U251 CNS 95.1% | PC-3 prostate 86.2% | SK-MEL-5 melanoma 103% | UACC-62 melanoma 92.9% | LOX IMVI melanoma 101% | SK-MEL-28 melanoma 114% | SK-MEL-2 melanoma 100% | EKVX NSCLC 122% | SN12C renal 97.7% | UO-31 renal 96.1% | TK-10 renal 93.8% | ACHN renal 109% | CAKI-1 renal 97.1% | A498 renal 102% | CCRF-CEM leukemia 91.4% | MOLT-4 leukemia 94.6%

COc1cc2oc(-c3ccc(O)cc3)cc(=O)c2c(O)c1I
inactive: HCT-15 colon 100% | HT29 colon 107% | SNB-75 CNS 99% | SNB-19 CNS 95.9% | U251 CNS 97% | PC-3 prostate 97.5% | SK-MEL-5 melanoma 101% | UACC-62 melanoma 102% | LOX IMVI melanoma 107% | SK-MEL-28 melanoma 108% | SK-MEL-2 melanoma 103% | EKVX NSCLC 87.8% | SN12C renal 100% | UO-31 renal 93% | TK-10 renal 109% | ACHN renal 98.7% | CAKI-1 renal 96.6% | CCRF-CEM leukemia 94.9% | MOLT-4 leukemia 111%

CCN(CC)c1ccc2c(c1)OS(=O)(=O)N=C2
inactive: HCT-15 colon 102% | HT29 colon 111% | SNB-75 CNS 87.9% | SNB-19 CNS 101% | U251 CNS 99.3% | PC-3 prostate 100% | SK-MEL-5 melanoma 99.5% | UACC-62 melanoma 101% | LOX IMVI melanoma 89.2% | SK-MEL-28 melanoma 105% | SK-MEL-2 melanoma 113% | EKVX NSCLC 88% | SN12C renal 100% | UO-31 renal 82.6% | TK-10 renal 101% | ACHN renal 102% | CAKI-1 renal 94.7% | CCRF-CEM leukemia 106% | MOLT-4 leukemia 110%

CC(=O)OC[C@]1(C)C=C2C(=O)[C@](C)(O)C3(CC3)C(C)=C2[C@H]1OC(C)=O
inactive: HCT-15 colon 72.9% | HT29 colon 69.9% | SNB-75 CNS 56.5% | SNB-19 CNS 83% | U251 CNS 79.5% | PC-3 prostate 88.1% | SK-MEL-5 melanoma 87.8% | UACC-62 melanoma 103% | LOX IMVI melanoma 78.3% | SK-MEL-28 melanoma 109% | SK-MEL-2 melanoma 103% | EKVX NSCLC 114% | SN12C renal 83.6% | UO-31 renal 41.5% | TK-10 renal 99.1% | ACHN renal 51.3% | CAKI-1 renal 84.2% | CCRF-CEM leukemia 95.1% | MOLT-4 leukemia 109%
